# In article PMC12864922, “TDP-43 directly inhibits mRNA accumulation in neurites through modulation of mRNA stability”:
# Over roughly 9,900 sequences, “r (bound/input frequency ratio)” has its median near 0.7; the highest 2% begin near 6.5. The sample holds the highest values, similar sequences and a random draw of the others, so the mix is not that of the screen.
# B1: ENSMUSG00000090935.669|Synj2bp (ssRNA)
# RNA: GGGAGUUCUACAGUCCGACGAUCGCUUCGAUAUCCGCAUGCUAUGGAGUGAGAUGAGUGUGUGCCAGCCAGCAACUCUGUCCUUCUAGGUAACUGGUUCAUGCUGAACCUUGAGAUUCACCACUGUCAGGAGCUCUCUCUCUCUGCUUAGAAUCAUCCAGACAGCGGGCUGGUCAGCCCACAUUAAAUAAGAACAUGUGGGACUAGAAUUCAGUCAACAAUGACAUGUUUCAUCAGGUGGUUAAAAUGUACAGAUUCUGUUGGAAAUGUUCCAUGGUAUUUCAAUAGCCAGAAUGAAGAACUGCUCUUGCGGUCGCACUAGUGUGGAAUUCUCGGGUGUCAAGG
# B2: ENSMUSG00000061578.1443|Ksr2 (ssRNA)
# RNA: GGGAGUUCUACAGUCCGACGAUCGCUUCGAUAUCCGCAUGCUAGCAAGUAGGAUGGAUGGAUGAGUGAGUGGAUAGGUAGGUAUAUAAAUGGAUGGAUGGGUGAUGGAUGGGUAAAUGAAUGGAUAGGUAUGUGAAUGAAUGGAUGAUGGAUGAAUGGAUGGGUAGGUGGGUAGAUAGGUAUAUGAAUGAAUGGAUGAAUGGAUGGGUGAAUGGAUGGAUAGGUAUGUGAAUAAAUGGAUGGAUGGAUGGAUUGAUUUGUGAAUGAAUGGAUGAAUGGAUGGGUAGGUGGGUGGAUGCAUAGGCUCUUGCGGUCGCACUAGUGUGGAAUUCUCGGGUGUCAAGG
# B3: ENSMUSG00000061578.1454|Ksr2 (ssRNA)
# RNA: GGGAGUUCUACAGUCCGACGAUCGCUUCGAUAUCCGCAUGCUAGGGUAAAUGAAUGGAUAGGUAUGUGAAUGAAUGGAUGAUGGAUGAAUGGAUGGGUAGGUGGGUAGAUAGGUAUAUGAAUGAAUGGAUGAAUGGAUGGGUGAAUGGAUGGAUAGGUAUGUGAAUAAAUGGAUGGAUGGAUGGAUUGAUUUGUGAAUGAAUGGAUGAAUGGAUGGGUAGGUGGGUGGAUGCAUAGGCAAGUAGAUGAAUGAAUAUGUGGGUAGAAGGGUGAGUGGGUGGAUGAAUGGAUGGAUAGGUUGGUACUCUUGCGGUCGCACUAGUGUGGAAUUCUCGGGUGUCAAGG
# B4: ENSMUSG00000061578.1449|Ksr2 (ssRNA)
# RNA: GGGAGUUCUACAGUCCGACGAUCGCUUCGAUAUCCGCAUGCUAGGUAUAUAAAUGGAUGGAUGGGUGAUGGAUGGGUAAAUGAAUGGAUAGGUAUGUGAAUGAAUGGAUGAUGGAUGAAUGGAUGGGUAGGUGGGUAGAUAGGUAUAUGAAUGAAUGGAUGAAUGGAUGGGUGAAUGGAUGGAUAGGUAUGUGAAUAAAUGGAUGGAUGGAUGGAUUGAUUUGUGAAUGAAUGGAUGAAUGGAUGGGUAGGUGGGUGGAUGCAUAGGCAAGUAGAUGAAUGAAUAUGUGGGUAGAAGGGUGAGCUCUUGCGGUCGCACUAGUGUGGAAUUCUCGGGUGUCAAGG
# B5: ENSMUSG00000090935.713|Synj2bp (ssRNA)
# RNA: GGGAGUUCUACAGUCCGACGAUCGCUUCGAUAUCCGCAUGCUAAAGUCCAGAGCUCUGCUCUCUGAGCAUCUGCCCCAGAUACAGAGGCAGAGUAUGAAGUGGAACAUUGUUUUAUUCCUAGGUGCUCAGGACAGACUGAUCAACCUCCAGUAACAUAUGUGGUUAGUAAGUGCUUCAGCUUGUGUAGCCAUUAAUAACCAAGUCAUAGGAUUGUGAAUCUAAAAUACUCCUGGGUAAAAUUUGUAUUAGAAUGGAAAAAAAAAUGAGGGUCAGAAAGGUGAGCUAACUUCAAGUUAGAUACUCUCUUGCGGUCGCACUAGUGUGGAAUUCUCGGGUGUCAAGG
# B6: ENSMUSG00000031028.410|Tub (ssRNA)
# RNA: GGGAGUUCUACAGUCCGACGAUCGCUUCGAUAUCCGCAUGCUAAGAUCCCUUACCCCUCAUCCCCUCUUCUUUUUGGUCCUUGGCUGGGUAGCAAAUUGGUGAGAAGAGCAGCCUAGUCUGUAAGAGUGCAGGGCAGCUGGAACCUUAGGCAGCUCCUCUGUAUGCUACCGGCUCCACACCCUAACACUCUCCACCCUCUGCUCCAAACCAGUUCUUCUGCAGAGUGGUGAUGUUAGCUUCCCCAGCUCCUCUCCAAGUCUAGCUUUUUCUGUCCUUCUGGCUCCAAGGUGCUCUGUGUCUGUCUCUUGCGGUCGCACUAGUGUGGAAUUCUCGGGUGUCAAGG
# B7: ENSMUSG00000031028.414|Tub (ssRNA)
# RNA: GGGAGUUCUACAGUCCGACGAUCGCUUCGAUAUCCGCAUGCUAUUCUUUUUGGUCCUUGGCUGGGUAGCAAAUUGGUGAGAAGAGCAGCCUAGUCUGUAAGAGUGCAGGGCAGCUGGAACCUUAGGCAGCUCCUCUGUAUGCUACCGGCUCCACACCCUAACACUCUCCACCCUCUGCUCCAAACCAGUUCUUCUGCAGAGUGGUGAUGUUAGCUUCCCCAGCUCCUCUCCAAGUCUAGCUUUUUCUGUCCUUCUGGCUCCAAGGUGCUCUGUGUCUGUGUGUGUGUGUCUGUCUGUGUGUGUCUCUUGCGGUCGCACUAGUGUGGAAUUCUCGGGUGUCAAGG
# B8: ENSMUSG00000031028.411|Tub (ssRNA)
# RNA: GGGAGUUCUACAGUCCGACGAUCGCUUCGAUAUCCGCAUGCUACUUACCCCUCAUCCCCUCUUCUUUUUGGUCCUUGGCUGGGUAGCAAAUUGGUGAGAAGAGCAGCCUAGUCUGUAAGAGUGCAGGGCAGCUGGAACCUUAGGCAGCUCCUCUGUAUGCUACCGGCUCCACACCCUAACACUCUCCACCCUCUGCUCCAAACCAGUUCUUCUGCAGAGUGGUGAUGUUAGCUUCCCCAGCUCCUCUCCAAGUCUAGCUUUUUCUGUCCUUCUGGCUCCAAGGUGCUCUGUGUCUGUGUGUGUCUCUUGCGGUCGCACUAGUGUGGAAUUCUCGGGUGUCAAGG
# B9: ENSMUSG00000031028.412|Tub (ssRNA)
# RNA: GGGAGUUCUACAGUCCGACGAUCGCUUCGAUAUCCGCAUGCUACCUCAUCCCCUCUUCUUUUUGGUCCUUGGCUGGGUAGCAAAUUGGUGAGAAGAGCAGCCUAGUCUGUAAGAGUGCAGGGCAGCUGGAACCUUAGGCAGCUCCUCUGUAUGCUACCGGCUCCACACCCUAACACUCUCCACCCUCUGCUCCAAACCAGUUCUUCUGCAGAGUGGUGAUGUUAGCUUCCCCAGCUCCUCUCCAAGUCUAGCUUUUUCUGUCCUUCUGGCUCCAAGGUGCUCUGUGUCUGUGUGUGUGUGUCUCUCUUGCGGUCGCACUAGUGUGGAAUUCUCGGGUGUCAAGG
# B10: ENSMUSG00000031028.415|Tub (ssRNA)
# RNA: GGGAGUUCUACAGUCCGACGAUCGCUUCGAUAUCCGCAUGCUAUUGGUCCUUGGCUGGGUAGCAAAUUGGUGAGAAGAGCAGCCUAGUCUGUAAGAGUGCAGGGCAGCUGGAACCUUAGGCAGCUCCUCUGUAUGCUACCGGCUCCACACCCUAACACUCUCCACCCUCUGCUCCAAACCAGUUCUUCUGCAGAGUGGUGAUGUUAGCUUCCCCAGCUCCUCUCCAAGUCUAGCUUUUUCUGUCCUUCUGGCUCCAAGGUGCUCUGUGUCUGUGUGUGUGUGUCUGUCUGUGUGUGUGUGUGUCUCUUGCGGUCGCACUAGUGUGGAAUUCUCGGGUGUCAAGG
# B11: ENSMUSG00000031028.413|Tub (ssRNA)
# RNA: GGGAGUUCUACAGUCCGACGAUCGCUUCGAUAUCCGCAUGCUACCCCUCUUCUUUUUGGUCCUUGGCUGGGUAGCAAAUUGGUGAGAAGAGCAGCCUAGUCUGUAAGAGUGCAGGGCAGCUGGAACCUUAGGCAGCUCCUCUGUAUGCUACCGGCUCCACACCCUAACACUCUCCACCCUCUGCUCCAAACCAGUUCUUCUGCAGAGUGGUGAUGUUAGCUUCCCCAGCUCCUCUCCAAGUCUAGCUUUUUCUGUCCUUCUGGCUCCAAGGUGCUCUGUGUCUGUGUGUGUGUGUCUGUCUGUCUCUUGCGGUCGCACUAGUGUGGAAUUCUCGGGUGUCAAGG
# B12: ENSMUSG00000043670.304|Diras1 (ssRNA)
# RNA: GGGAGUUCUACAGUCCGACGAUCGCUUCGAUAUCCGCAUGCUAGUCACAAAGAGACAGAGAAGCAGAAAGAAGGCUGAAGCCAGAUGACCAAGUAGGCCGGACCCCACUGUGUUCCCUUCUGUGUGCCAGGCACAGGGAGAGCCACAGCCUGAAGCCUGAGUCUGAGCAUAGCUGAGCCCUGACCUCUAGCCAGCCCAGGGCCCCCACAGCUGCCACCUGCUCCCAAGCCCCGGGAGUGGCUCCUGGCUGGACAGGGGGUCACAGCCCUUUCUCAGGGACACACCCUGAUAGCACAAUCUCUGCUCUUGCGGUCGCACUAGUGUGGAAUUCUCGGGUGUCAAGG
# B13: ENSMUSG00000029636.41|Wasf3|31:35;229:235 (ssRNA)
# RNA: GGGAGUUCUACAGUCCGACGAUCGCUUCGAUAUCCGCAUGCUACACAUCCUUCUGGAUUUGUUGAGUAUUUACACACAAAUACUUAAGUGCCACAGAACACAGCACACCGUGCUGCACACCAGGAAACUCGCAGUAUUAGUGCAUCACCCUGGAACAGCAUCUUGCUUCCCUCUCAGCCGUGAGAGUCCCCUCUCCUGUCCAUCCUGAUUUGGUGGGCUUGCCACGUAUCUGCGCAGCUGCCCCACGUCAGCUCUCUGCAAGAUCACUGGCACACACACUCAGUGAUGUCUUCCAACCAGUGGCUCUUGCGGUCGCACUAGUGUGGAAUUCUCGGGUGUCAAGG
# Target: TDP-43 (Homo sapiens, UniProt Q13148 1-414)
# Test: RNA Bind-n-Seq with designed 260-mer pool; 25 mM Tris-HCl, 150 mM KCl, 3 mM MgCl2, BSA (printed 500 mg/mL), 20 units/mL SUPERase IN; pH not stated; 500 nM RNA pool, 1 h, 4 C; TDP-43 5, 50, 500 nM; high values mean tight binding
# Settings: protein: recombinant; tags: SBP (GST cleaved off with PreScission; pGEX-GST-SBP)
# Method in brief: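 Recombinant SBP-tagged TDP-43 at 5, 50 or 500 nM was captured on streptavidin beads, then incubated 1 h at 4 °C with 500 nM of an in vitro-transcribed 260-nt 3′ UTR oligo pool in 25 mM Tris-HCl, 150 mM KCl, 3 mM MgCl2, BSA and SUPERase IN. Bound RNA was washed, eluted with biotin, reverse transcribed, PCR-amplified and sequenced. Binding is R, each oligo's mapped-read-normalized abundance in the bound sample divided by its abundance in input. Duplicates used two independent protein batches.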
# TDP-43, sequence (Q13148 whole entry): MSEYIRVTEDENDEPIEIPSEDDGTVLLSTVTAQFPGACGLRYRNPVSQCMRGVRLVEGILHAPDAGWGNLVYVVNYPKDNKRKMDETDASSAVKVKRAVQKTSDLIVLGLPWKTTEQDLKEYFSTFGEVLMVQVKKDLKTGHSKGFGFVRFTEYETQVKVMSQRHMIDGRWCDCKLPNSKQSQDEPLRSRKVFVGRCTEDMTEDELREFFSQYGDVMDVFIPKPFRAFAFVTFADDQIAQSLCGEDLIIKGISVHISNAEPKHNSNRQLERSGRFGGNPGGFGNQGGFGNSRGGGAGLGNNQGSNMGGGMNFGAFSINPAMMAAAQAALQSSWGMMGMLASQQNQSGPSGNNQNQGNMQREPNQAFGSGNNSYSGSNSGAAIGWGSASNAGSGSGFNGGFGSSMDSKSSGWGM
row,Binder,binding signal
1,B1,1.53 R (bound/input frequency ratio)
2,B2,9.18 R (bound/input frequency ratio)
3,B3,2.48 R (bound/input frequency ratio)
4,B4,3.93 R (bound/input frequency ratio)
5,B5,1.85 R (bound/input frequency ratio)
6,B6,1.11 R (bound/input frequency ratio)
7,B7,6.55 R (bound/input frequency ratio)
8,B8,1.34 R (bound/input frequency ratio)
9,B9,2.36 R (bound/input frequency ratio)
10,B10,6.65 R (bound/input frequency ratio)
11,B11,3.56 R (bound/input frequency ratio)
12,B12,0.472 R (bound/input frequency ratio)
13,B13,0.406 R (bound/input frequency ratio)
